Assay [1] can be described thus: rescue of PC12 cells from polyQ htt toxicity – LDH release (AID 1610). As to conditions: PC12 mutant huntingtin toxicity, final LDH at 4 uM, stronger effect = lower value. (LDH leaks from cells whose membrane has failed.)
Assay [2] concerns the target Huntingtin (Homo sapiens) (UniProt P42858). In words: mutant huntingtin aggregation blockers – QA1, dose response (AID 1584). As to conditions: in vitro mutant huntingtin aggregation assay; confirmation test; at 10 µM; stronger effect = lower value.

Structures are written as SMILES. Results filed as inconclusive are left out.

Sequence of Huntingtin (Homo sapiens) (P42858 whole entry, looked up): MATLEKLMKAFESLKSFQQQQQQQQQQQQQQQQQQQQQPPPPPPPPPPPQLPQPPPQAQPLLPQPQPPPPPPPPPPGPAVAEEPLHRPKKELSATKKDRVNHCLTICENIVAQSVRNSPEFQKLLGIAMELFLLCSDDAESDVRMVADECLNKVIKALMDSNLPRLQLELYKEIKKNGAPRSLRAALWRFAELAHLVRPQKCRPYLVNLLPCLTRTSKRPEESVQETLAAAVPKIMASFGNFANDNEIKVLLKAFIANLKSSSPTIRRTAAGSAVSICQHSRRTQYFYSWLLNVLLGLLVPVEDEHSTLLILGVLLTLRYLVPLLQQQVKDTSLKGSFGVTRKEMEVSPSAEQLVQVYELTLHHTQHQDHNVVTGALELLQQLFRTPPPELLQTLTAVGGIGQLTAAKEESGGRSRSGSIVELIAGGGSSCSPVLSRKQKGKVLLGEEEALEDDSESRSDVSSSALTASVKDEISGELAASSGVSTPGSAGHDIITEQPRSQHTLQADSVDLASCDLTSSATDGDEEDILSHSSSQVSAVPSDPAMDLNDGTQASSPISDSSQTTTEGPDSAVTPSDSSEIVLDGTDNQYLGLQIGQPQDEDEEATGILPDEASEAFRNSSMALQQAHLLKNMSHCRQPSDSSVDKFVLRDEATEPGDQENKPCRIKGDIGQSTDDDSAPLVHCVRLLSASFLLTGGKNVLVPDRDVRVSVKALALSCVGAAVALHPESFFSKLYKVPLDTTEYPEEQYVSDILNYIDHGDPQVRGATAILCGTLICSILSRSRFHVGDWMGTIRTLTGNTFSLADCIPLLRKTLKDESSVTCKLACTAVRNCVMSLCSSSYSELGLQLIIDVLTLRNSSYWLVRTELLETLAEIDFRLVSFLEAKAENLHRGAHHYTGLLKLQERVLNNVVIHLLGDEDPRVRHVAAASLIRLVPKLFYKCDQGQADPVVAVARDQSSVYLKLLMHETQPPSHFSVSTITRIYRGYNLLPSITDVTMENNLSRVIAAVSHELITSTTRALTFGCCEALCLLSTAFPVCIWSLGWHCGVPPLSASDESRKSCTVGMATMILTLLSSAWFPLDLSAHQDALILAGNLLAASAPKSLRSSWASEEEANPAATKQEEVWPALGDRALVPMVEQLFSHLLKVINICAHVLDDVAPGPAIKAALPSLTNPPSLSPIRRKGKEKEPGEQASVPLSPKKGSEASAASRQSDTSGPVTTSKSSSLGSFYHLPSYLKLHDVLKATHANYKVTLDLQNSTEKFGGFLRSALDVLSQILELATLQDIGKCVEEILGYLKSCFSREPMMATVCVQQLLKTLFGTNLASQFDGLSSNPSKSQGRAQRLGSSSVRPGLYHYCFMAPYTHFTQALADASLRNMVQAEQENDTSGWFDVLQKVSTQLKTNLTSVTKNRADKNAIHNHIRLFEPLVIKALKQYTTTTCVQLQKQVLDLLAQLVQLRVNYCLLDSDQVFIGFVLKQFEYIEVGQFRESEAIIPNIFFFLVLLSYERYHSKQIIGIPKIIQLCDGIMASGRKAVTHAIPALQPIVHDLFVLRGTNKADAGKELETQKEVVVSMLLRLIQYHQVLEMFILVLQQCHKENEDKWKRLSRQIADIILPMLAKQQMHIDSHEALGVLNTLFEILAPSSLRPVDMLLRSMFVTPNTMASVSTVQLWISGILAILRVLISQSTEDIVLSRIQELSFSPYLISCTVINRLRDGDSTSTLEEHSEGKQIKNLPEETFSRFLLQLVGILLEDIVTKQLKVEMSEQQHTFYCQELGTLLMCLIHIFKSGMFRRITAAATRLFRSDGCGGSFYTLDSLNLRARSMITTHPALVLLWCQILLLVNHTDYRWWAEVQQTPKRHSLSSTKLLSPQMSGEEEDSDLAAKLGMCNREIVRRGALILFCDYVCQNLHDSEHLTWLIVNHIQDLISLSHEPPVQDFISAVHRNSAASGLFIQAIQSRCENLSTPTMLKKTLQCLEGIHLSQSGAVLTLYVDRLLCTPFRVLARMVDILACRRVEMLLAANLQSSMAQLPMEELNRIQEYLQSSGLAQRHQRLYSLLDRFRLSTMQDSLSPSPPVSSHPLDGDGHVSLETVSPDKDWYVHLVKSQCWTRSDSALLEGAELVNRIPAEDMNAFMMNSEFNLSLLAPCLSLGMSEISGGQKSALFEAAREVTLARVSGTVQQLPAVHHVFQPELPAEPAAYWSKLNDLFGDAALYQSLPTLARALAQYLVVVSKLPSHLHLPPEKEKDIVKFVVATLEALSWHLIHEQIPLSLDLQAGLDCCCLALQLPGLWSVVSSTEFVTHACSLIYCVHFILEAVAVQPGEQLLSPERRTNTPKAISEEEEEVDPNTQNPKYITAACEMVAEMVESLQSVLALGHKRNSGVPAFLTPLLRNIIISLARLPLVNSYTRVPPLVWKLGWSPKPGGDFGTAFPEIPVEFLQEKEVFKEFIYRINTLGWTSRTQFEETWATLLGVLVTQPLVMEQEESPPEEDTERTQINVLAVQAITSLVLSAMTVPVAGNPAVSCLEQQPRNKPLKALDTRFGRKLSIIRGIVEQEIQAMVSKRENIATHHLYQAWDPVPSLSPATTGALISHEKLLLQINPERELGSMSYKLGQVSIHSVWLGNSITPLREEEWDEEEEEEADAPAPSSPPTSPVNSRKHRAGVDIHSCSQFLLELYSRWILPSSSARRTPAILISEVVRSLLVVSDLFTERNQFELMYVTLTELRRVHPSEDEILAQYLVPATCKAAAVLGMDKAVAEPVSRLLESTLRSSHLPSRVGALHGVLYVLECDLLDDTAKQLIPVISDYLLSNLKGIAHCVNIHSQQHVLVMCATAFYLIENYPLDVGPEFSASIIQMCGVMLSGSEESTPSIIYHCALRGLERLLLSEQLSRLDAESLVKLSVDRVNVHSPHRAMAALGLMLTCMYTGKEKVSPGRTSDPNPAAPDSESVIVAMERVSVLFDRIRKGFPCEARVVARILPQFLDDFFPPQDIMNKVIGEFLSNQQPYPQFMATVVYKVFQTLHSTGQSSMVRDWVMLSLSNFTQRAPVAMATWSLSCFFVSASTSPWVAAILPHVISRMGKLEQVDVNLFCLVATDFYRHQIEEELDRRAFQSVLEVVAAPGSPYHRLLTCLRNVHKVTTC

In turn, `O=c1c2ccccc2[se]n1-c1ccccc1` yielded a normalised LDH release in assay [1] of 0.64.

For `O=C1C=CC(=O)c2c(O)cccc21`, the aggregation ratio in assay [2] is 0.312.

`O=C1C=C2C(=CCOC2O)O1` (stereo not drawn) gave a normalised LDH release in assay [1] of 0.848.

The record behind these values is PubChem BioAssay.
